Experimental data published in the supplement of paper PMC8975748.
Where a name gives a salt, the structure may show the parent alone.

These molecules were tested on Saccharomyces cerevisiae BY4741 SeMeCo community (assay: z-score of subpopulation abundance vs DMSO median, subpopulation auxotrophic for U; higher = larger share of this subpopulation than in DMSO controls). Details: 10 µM; 24 h; SM minimal medium; subpopulation (auxotrophy): U.
Description: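 Fluorescent four-plasmid SeMeCo (self-establishing metabolically cooperating S. cerevisiae BY4741 community; plasmids pH-mRuby2, pL-mWasabi, pU-eCFP, pM-TagRFP657) was grown 24 h in minimal SM medium with each Selleck FDA-approved drug at 10 µM in 384-well plates. Cells were fixed and imaged by high-content confocal microscopy. For each auxotrophic subpopulation (and the prototroph), a z-score gives the deviation from the DMSO vehicle-control population median.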

| SMILES | z-score of subpopulation abundance |
| --- | --- |
| O=C(c1ccc(F)cc1)C1CCN(CCn2c(=O)[nH]c3ccccc3c2=O)CC1 [Ketanserin] | 0.03 |
| Nc1nc2[nH]cc(CCc3ccc(C(=O)N[C@@H](CCC(=O)O)C(=O)O)cc3)c2c(=O)[nH]1 [Pemetrexed Disodium Hydrate] | -1.03 |
| CN[C@@H]1[C@@H](O)[C@@H](O[C@@H]2[C@@H](O)[C@H](O[C@H]3O[C@H](CN)[C@@H](O)[C@H](O)[C@H]3O)[C@@H](N)C[C@H]2NC(=O)[C@@H](O)CN)OC[C@]1(C)O [Isepamicin Sulphate] | 1.4 |
| O=C(O)c1cn(C2CC2)c2cc(N3CCNCC3)c(F)cc2c1=O [Ciprofloxacin hydrochloride hydrate] | 0.96 |
| Cc1cc(CC(C)CC(C)(C)C)n(O)c(=O)c1 (stereo not given) [Piroctone Olamine] | 1.32 |
| Cc1nc(=O)c2cc(CN(C)c3ccc(C(=O)N[C@@H](CCC(=O)O)C(=O)O)s3)ccc2[nH]1 [Raltitrexed] | -1.11 |
| Cc1cccc(C)c1NC(=O)C1CCCCN1C (stereo not given) [Mepivacaine] | 0.11 |
| O=[N+]([O-])c1ccc(O)c2ncccc12 [Nitroxoline] | -2.48 |
| CCC(=O)Oc1ccc2c(c1)CCC1C2CCC2(C)C(OC(=O)CC)CCC12 (stereo not drawn) [Estradiol dipropionate(17-Beta-Estradiol-3,17-Dipropionate)] | 0.61 |
| Cc1onc(-c2ccccc2)c1C(=O)N[C@@H]1C(=O)N2[C@@H]1SC(C)(C)[C@@H]2C(=O)O [Oxacillin sodium monohydrate] | 0.36 |
| CN(C)CCN1C(=O)c2cccc3cc(N)cc(c23)C1=O [Amonafide] | -1.14 |
| O=C1CN(/N=C/c2ccc(-c3ccc([N+](=O)[O-])cc3)o2)C(=O)N1 [Dantrolene sodium] | -3.65 |
| CC(NCCC(c1ccccc1)c1ccccc1)c1ccccc1 (stereo not given) [Fendiline hydrochloride] | -0.43 |
| CCOC(=O)C1=C[C@]2(CC)CCCN3CCc4c(n1c1ccccc41)[C@@H]32 [Vinpocetine] | 0.11 |
| CCc1nn(CCCN2CCN(c3cccc(Cl)c3)CC2)c(=O)n1CCOc1ccccc1 [Nefazodone hydrochloride] | -0.01 |
| C[C@@H]1O[C@@H]1P(=O)(O)O [Fosfomycin Disodium] | -0.22 |
| Cn1c(=O)c2c(ncn2CC(O)CO)n(C)c1=O (stereo not given) [Dyphylline] | 0.26 |
| Cc1c(S(=O)(=O)O)oc2c1C(=O)C(=O)c1c-2ccc2c1CCCC2(C)C [Tanshinone IIA sulfonate (sodium)] | -1.39 |
| CC1(C)S[C@@H]2[C@H](NC(=O)[C@H](N)c3ccccc3)C(=O)N2[C@H]1C(=O)O [Ampicillin sodium] | 0.29 |
| CN1CC(=O)N2[C@H](c3ccc4c(c3)OCO4)c3[nH]c4ccccc4c3C[C@@H]2C1=O [Tadalafil] | -1.35 |

| SMILES | z-score of subpopulation abundance |
| --- | --- |
| CN[C@H]1C(=O)N[C@@H]2Cc3ccc(cc3)Oc3cc4cc(c3O[C@@H]3O[C@H](C(=O)O)[C@@H](O)[C@H](O)[C@H]3NC(=O)CCCCCCCCC(C)C)Oc3ccc(cc3Cl)[C@@H](O)[C@@H]3NC(=O)[C@H](NC(=O)[C@@H]4NC(=O)[C@@H](NC2=O)c2cc(cc(O)c2Cl)Oc2cc1ccc2O)c1ccc(O)c(c1)-c1c(O[C@H]2O[C@H](CO)[C@@H](O)[C@H](O)[C@@H]2O)cc(O)cc1[C@@H](C(=O)NCCCN(C)C)NC3=O [Dalbavancin] | 1.53 |
| C[C@H](NCc1ccc(OCc2cccc(F)c2)cc1)C(N)=O [Safinamide] | 1.46 |
| COc1cccc2c1C(=O)c1c(O)c3c(c(O)c1C2=O)C[C@@](O)(C(=O)CO)C[C@@H]3O[C@H]1C[C@H](N)[C@H](O[C@@H]2CCCCO2)[C@H](C)O1 [Pirarubicin] | 5.25 |
| COc1cc2c(cc1OC)-c1cc3ccc(OC)c(OC)c3c[n+]1CC2 [Palmatine] | -0.98 |
| CC[C@H]1OC(=O)C[C@@H](O)[C@H](C)[C@@H](O[C@@H]2O[C@H](C)[C@@H](O)[C@H](N(C)C)[C@H]2O)[C@@H](CCN2C[C@H](C)C[C@H](C)C2)C[C@@H](C)C(=O)/C=C/C(C)=C/[C@@H]1CO[C@@H]1O[C@H](C)[C@@H](O)[C@@H](OC)[C@H]1OC [Tilmicosin] | 0.52 |
| O=C(O)c1cn(-c2ccc(F)cc2)c2cc(N3CCNCC3)c(F)cc2c1=O [Sarafloxacin HCl] | 0.41 |
| CC1=CC[C@@](O)(C(C)C)CC1 [Terpinen-4-ol] | 0.8 |
| N=C(N)NC(=N)N1CCOCC1 [Moroxydine HCl] | 0.43 |
| CCN1CC(CCN2CCOCC2)C(c2ccccc2)(c2ccccc2)C1=O (stereo not given) [Doxapram HCl] | 0.42 |
| COc1cc(NS(=O)(=O)c2ccc(N)cc2)nc(OC)n1 [SulfadiMethoxine sodium] | -0.68 |
| O=C(CCCN1CCC(O)(c2ccc(Cl)cc2)CC1)c1ccc(F)cc1 [Haloperidol] | -0.4 |
| N#Cc1ccc2[nH]cc(CCCCN3CCN(c4ccc5oc(C(N)=O)cc5c4)CC3)c2c1 [Vilazodone HCl] | -0.4 |
| Oc1ccc(Cl)c2cccnc12 [Cloxiquine] | -1.71 |
| CC1=C(C(=O)O)N2C(=O)[C@@H](NC(=O)[C@H](N)c3ccccc3)[C@H]2SC1 [Cephalexin] | -1.02 |
| CN1CCN2c3ncccc3Cc3ccccc3C2C1 (stereo not given) [Mirtazapine] | 0.29 |
| Nc1nc(=O)[nH]cc1F [Flucytosine] | 0.5 |
| CCN(Cc1ccncc1)C(=O)C(CO)c1ccccc1 (stereo not given) [Tropicamide] | 0.43 |
| CC(C)n1c(/C=C/C(O)CC(O)CC(=O)O)c(-c2ccc(F)cc2)c2ccccc21 (stereo not given) [Fluvastatin Sodium] | 0.84 |
| CC1(C)[C@H](C(=O)O)N2C(=O)C[C@H]2S1(=O)=O [Sulbactam sodium] | 1.59 |
| CC[C@H]1OC(=O)[C@H](C)[C@@H](O[C@H]2C[C@@](C)(OC)[C@@H](O)[C@H](C)O2)[C@H](C)[C@@H](O[C@@H]2O[C@H](C)C[C@H](N(C)C)[C@H]2O)[C@](C)(O)C[C@@H](C)/C(=N\OCOCCOC)[C@H](C)[C@@H](O)[C@]1(C)O [Roxithromycin] | 0.31 |
